PubChem BioAssay AID588352 (The Scripps Research Institute Molecular Screening Center, 2011)
About 620 (0.17%) of roughly 360,000 compounds were called active. The sample as a whole holds a higher share of actives than the screen did. Unmarked numbers belong to inactive results.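 How the source made its calls: active means inhibition above a per-campaign cutoff, the mean of all compounds plus 3 SD (cut at about 60% in these data); inactive means the rest.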

What follows are molecules tested against Nuclear receptor coactivator 3 (Homo sapiens) (UniProt Q9Y6Q9) (assay: SRC3 coactivator transcriptional activity inhibitors, primary screen, cell-based, luminescence (AID 588352;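 further: 0% = DMSO-treated cells and 100% = gossypol-treated cells at 36 µM; higher means less SRC3-driven luciferase light from the GAL4 reporter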)). Conditions: HEK293 GAL4-SRC3 luciferase reporter, at 3.6 µM, hits give high values.
Nuclear receptor coactivator 3 (Homo sapiens), sequence (Q9Y6Q9 whole entry, looked up, the tested form may be a part): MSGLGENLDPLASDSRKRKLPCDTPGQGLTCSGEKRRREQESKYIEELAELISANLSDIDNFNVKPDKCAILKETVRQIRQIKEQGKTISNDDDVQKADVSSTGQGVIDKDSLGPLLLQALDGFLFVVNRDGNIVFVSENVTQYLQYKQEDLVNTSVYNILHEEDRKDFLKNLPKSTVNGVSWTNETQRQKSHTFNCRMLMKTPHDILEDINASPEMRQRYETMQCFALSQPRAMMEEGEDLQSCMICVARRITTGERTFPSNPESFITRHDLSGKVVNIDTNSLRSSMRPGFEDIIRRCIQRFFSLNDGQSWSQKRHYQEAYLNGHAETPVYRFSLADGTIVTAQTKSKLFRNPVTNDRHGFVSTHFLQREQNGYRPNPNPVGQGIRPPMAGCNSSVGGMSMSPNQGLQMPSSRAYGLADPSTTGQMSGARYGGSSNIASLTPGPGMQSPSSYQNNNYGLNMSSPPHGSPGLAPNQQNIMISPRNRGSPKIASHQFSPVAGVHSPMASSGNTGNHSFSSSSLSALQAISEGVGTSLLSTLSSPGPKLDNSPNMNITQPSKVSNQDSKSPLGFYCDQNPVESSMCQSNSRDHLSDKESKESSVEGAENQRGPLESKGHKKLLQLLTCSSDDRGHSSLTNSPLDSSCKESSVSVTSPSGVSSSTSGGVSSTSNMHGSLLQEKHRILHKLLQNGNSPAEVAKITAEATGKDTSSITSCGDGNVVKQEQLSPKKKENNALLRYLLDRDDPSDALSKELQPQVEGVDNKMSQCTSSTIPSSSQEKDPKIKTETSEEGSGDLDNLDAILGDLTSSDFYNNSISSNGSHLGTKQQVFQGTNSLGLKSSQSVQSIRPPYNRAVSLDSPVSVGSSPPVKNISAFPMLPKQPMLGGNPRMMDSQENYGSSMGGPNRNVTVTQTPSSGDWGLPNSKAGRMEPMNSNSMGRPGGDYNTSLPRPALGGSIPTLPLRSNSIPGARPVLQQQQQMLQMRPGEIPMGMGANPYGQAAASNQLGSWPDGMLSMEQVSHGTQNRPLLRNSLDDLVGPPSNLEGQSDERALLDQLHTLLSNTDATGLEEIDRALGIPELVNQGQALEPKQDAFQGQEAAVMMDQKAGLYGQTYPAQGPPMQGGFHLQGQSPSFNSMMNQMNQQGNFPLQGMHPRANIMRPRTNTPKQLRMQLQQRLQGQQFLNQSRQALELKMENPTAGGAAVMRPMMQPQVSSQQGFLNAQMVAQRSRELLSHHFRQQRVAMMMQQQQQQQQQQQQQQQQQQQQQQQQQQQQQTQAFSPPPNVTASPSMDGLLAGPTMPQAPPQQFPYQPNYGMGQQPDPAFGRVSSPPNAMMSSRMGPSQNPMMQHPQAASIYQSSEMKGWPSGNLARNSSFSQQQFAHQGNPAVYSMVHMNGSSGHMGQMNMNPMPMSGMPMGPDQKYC
`CC(=O)c1c(C)c[nH]c1C` gave an inhibition of 11%.
`CC(Sc1nnc(Cc2ccc([N+](=O)[O-])cc2)o1)C(N)=O` (centres undefined) showed an inhibition of -2.53%.
In the case of `O=c1[nH]n2c(=O)c3c([nH]c2c1N=Nc1ccccc1)CCC3`, the inhibition is reported as -2.3%.
Molecule `Cc1ccc(NC(=O)CCC(=O)N/N=C/c2ccco2)c(C)c1` has an inhibition of 16.4%.
Molecule `CSCCC(=O)N1CCCC(CNC(=O)c2ccccc2Cl)C1` (centres undefined) has an inhibition of 13.3%.
For `Cn1cnc(C(F)(F)F)c1-c1ccc([N+](=O)[O-])cc1`, the inhibition was 9.14%.
`Cc1cccc2cc(CN(C(=O)c3cccs3)c3ccccc3)c(=O)[nH]c12` showed an inhibition of 15.8%.
Work on `CC(C)c1cc(C(N)=O)c(NC(=O)c2cccc(COc3ccc(Br)cc3)c2)s1` yielded an inhibition of -149%.
With `CCOc1cc(C2/C(=C(/O)c3ccc(S(=O)(=O)N4CCCCC4)cc3)C(=O)C(=O)N2CCOC)ccc1O` (centres undefined) the inhibition was -17.2%.
`Cc1cc(C)nc(SCc2nnc(SCC(=O)OC3CCCCC3)o2)n1` was tested, and the inhibition was -10.7%.
`CC1(C)NC(=O)N(CC(=O)Nc2cc(C(F)(F)F)cc(C(F)(F)F)c2)C1=O` was tested, and the inhibition was 22.2%.
`COC(=O)Cc1[nH]n(-c2nc3ccccc3s2)c(=O)c1C(C)=Nc1ccc(OC)cc1` was tested, and the inhibition was 86.7% (active).
`CN(C(=O)Nc1ccc(Cl)cc1)n1cnc2ccccc2c1=O` showed an inhibition of -6.25%.
Molecule `CC(=O)Nc1ccc(-c2ccnc3c2CC(C(=O)NC(C)C)O3)cc1` (centres undefined) has an inhibition of 10.3%.
Molecule `Cc1cc(NC(=O)CN2C(=O)NC(CC(C)C)C2=O)no1` (centres undefined) has an inhibition of -3.85%.
For `CNS(=O)(=O)c1ccc(N2CCCC2=O)c([N+](=O)[O-])c1`, the inhibition was 0.16%.
`OCCCNc1nccc(-c2cc(Nc3cccc(Cl)c3)ncn2)n1` was tested, and the inhibition was 90.9% (active).
`O=C(CN1CCN(c2ncccn2)CC1)Nc1ccccc1C(F)(F)F` was tested, and the inhibition was 17.7%.
For `CCOC(=O)CN(C)S(=O)(=O)c1ccc(-c2cc(C(=O)OC)sc2C(F)(F)F)cc1`, the inhibition was 9.38%.
In the case of `COc1ccc2c(c1)c(=Cc1ccc(N(C)C)cc1)c1cc(-c3ccccc3)[n+](C)n12`, the inhibition is reported as 72.6% (active).
`CC(C)(C)OC(=O)NCCCCCNC(=O)c1nc[nH]c1C(=O)NCc1ccccc1` showed an inhibition of -1.92%.
`O=C(O)c1ccccc1C(=O)NC1=NN(c2ccccc2)CC1` gave an inhibition of 3.76%.
In the case of `CCCN(CCC)S(=O)(=O)c1ccc(C(=O)N2CC3CCC(CC3)C2)cc1`, the inhibition is reported as 21.3%.
In the case of `Cc1ccc(C(=O)NNC(=O)OC(C)(C)C)c(Cl)c1`, the inhibition is reported as -22.3%.
Work on `O=C(C1=C(O)C(=O)N(CCOCCO)C1c1ccccn1)c1cccs1` (centres undefined) yielded an inhibition of 3.48%.
For `COc1ccc(C(=O)N2CCCCC2C(=O)Nc2ccc(-n3nc(C)cc3C)cc2)o1` (centres undefined), the inhibition was -17.3%.
In the case of `COc1ccc(OC)c(NC(=O)CN(C)CCOc2ccc(Br)cc2)c1`, the inhibition is reported as 4.03%.
Work on `Cc1c(C(=O)c2cccc([N+](=O)[O-])c2)c2ccccn2c1CCC#N` yielded an inhibition of 26.8%.
`O=C(Nc1cc(Br)ccc1F)c1nc[nH]c1C(=O)NCc1ccccc1` showed an inhibition of 16.5%.
With `Cc1ccsc1C(=O)OCC(=O)Nc1cccc(F)c1` the inhibition was -16.2%.
Molecule `COc1cc(OC)cc(-c2c(-c3ccc(F)cc3)c3cc(-c4ccc5cc[nH]c5c4)ccc3n2C)c1` has an inhibition of 7.21%.
`Cn1c(CC(=O)Nc2ccc(F)cc2)nnc1SCC(=O)NC1CCCCC1` was tested, and the inhibition was -3.83%.
In the case of `CC[C@H]1CN2CCc3cc(OC)c(OC)cc3[C@@H]2C[C@@H]1C[C@H]1NCCc2cc(OC)c(OC)cc21`, the inhibition is reported as 94.6% (active).
`O=C(N/N=C/c1ccccc1O)/C(=C/c1ccccc1)CCO` was tested, and the inhibition was 43.6%.
`Cc1ccc(S(=O)(=O)Nc2ccccc2CNc2c(C)n(C)n(-c3ccccc3)c2=O)cc1` showed an inhibition of 22.2%.
`Brc1c(CSc2nncc3ccccc23)nc2ccccn12` showed an inhibition of -11.5%.
Molecule `CCC(O)C1CCN(Cc2cn(-c3ccc(OC)cc3)nc2-c2cccc(F)c2)CC1` (centres undefined) has an inhibition of 14%.
With `O=C(CSc1nnc(-c2ccc([N+](=O)[O-])cc2)o1)Nc1ccccn1` the inhibition was -82%.
`Brc1ccc2nc(-c3ccccc3)c(Cc3ccccc3)n2c1` showed an inhibition of -38.3%.
